# Sampled rows, rich in hits. Any-hit rate of the full collection: about 4.6%.
# TR SRC2 fluor cs – Texas Red fluorescence interference in TRb-SRC2 counter-screen; TRb/SRC2 Texas Red total fluorescence interference; Potency, µM (highest dose often 106 µM), without a hit: at the top dose fluorescence change, negative = quenching; actives 0.29% (n = 280,000); active = well fitted curve in either direction with a large enough effect; inconclusive = small, poorly fitted or top-dose-only effect; also: potency is read from the fitted curve at half-maximal effect
#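 Flags fluorescent or light-absorbing compounds by total fluorescence, S + 2P, at 555 nm excitation and 632 nm emission. Mixture: 20 nM Texas Red SRC2 peptide, 0.6 uM human TRb LBD, 1 uM T3, 5% DMSO; compound exposure 5 h at ambient temperature.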
# Tau FP inhib – inhibitors of human tau fibril formation; P10636; K18 P301L tau heparin fibrillization, Alexa594 FP, 6 h; Potency, µM (titrated, usually from 57.7 µM), for the others: at the top dose activity, negative = inhibition, actives largely listed as inhibitors; actives 0.39% (n = 280,000); AID 1468; also: potency is read from the fitted curve at half-maximal effect; nearly all actives have a fitted effect of over 55% in size
# Target sequence (P10636 561-689 P618L limits assumed): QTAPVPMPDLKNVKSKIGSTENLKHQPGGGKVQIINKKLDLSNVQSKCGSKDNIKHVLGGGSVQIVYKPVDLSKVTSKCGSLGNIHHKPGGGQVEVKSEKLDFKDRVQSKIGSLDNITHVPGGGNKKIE
#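 Read-out: fluorescence polarization of Alexa 594-labeled tau (0.24 uM), 555 nm excitation, 632 nm emission. Mixtures held 15 uM unlabeled K18 P301L, compound and 20 uM heparin, pH 7 acetate buffer, incubated 6 hr at 37 C.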
# TRb SRC2 PPI – TRbeta-SRC2 interaction inhibition. P10828. TRbeta-SRC2 peptide binding, fluorescence polarization; receptor liganded with 1 µM T3. Potency, µM (top dose mostly 106 µM), inactives show at the highest dose activity change, negative = inhibition, usual class: inhibitors. actives 0.065% (n = 280,000);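 also: potency is read from the fitted curve at half-maximal effect; plate controls were bound peptide for no effect and peptide without receptor for full effect; nearly all actives have a fitted effect of over 50% in size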
# Target sequence (P10828 whole entry, looked up): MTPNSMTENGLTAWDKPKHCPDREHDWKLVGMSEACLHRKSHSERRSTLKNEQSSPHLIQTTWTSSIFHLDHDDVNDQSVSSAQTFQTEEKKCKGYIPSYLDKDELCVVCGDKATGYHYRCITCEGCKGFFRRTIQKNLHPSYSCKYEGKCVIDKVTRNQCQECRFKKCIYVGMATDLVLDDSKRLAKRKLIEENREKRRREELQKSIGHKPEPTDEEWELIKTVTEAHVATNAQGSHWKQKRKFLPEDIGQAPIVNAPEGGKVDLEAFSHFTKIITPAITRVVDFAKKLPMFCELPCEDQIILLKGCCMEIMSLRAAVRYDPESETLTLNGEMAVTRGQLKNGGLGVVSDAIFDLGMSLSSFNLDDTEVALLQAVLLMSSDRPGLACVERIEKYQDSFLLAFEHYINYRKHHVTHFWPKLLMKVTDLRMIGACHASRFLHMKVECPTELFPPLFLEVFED
#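 Human TRb LBD (0.6 uM) plus Texas Red-labeled SRC2 peptide (20 nM), 1uM T3, 5% DMSO, 5 hr at ambient temperature. Decreased polarization (555/632 nm) flags inhibition; data normalized to free and bound peptide controls.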
# Tau ThT inhib – blocks human tau fibril formation measured by thioflavin T; P10636; actives 2.1% (n = 270,000); recombinant tau K18 P301L, heparin-induced fibrillization, ThT fluorescence; Potency, µM (titrated, usually from 57.4 µM), without a hit: at the top dose activity, negative = inhibition, actives largely listed as inhibitors; also: potency is read from the fitted curve at half-maximal effect; nearly all actives have a fitted effect of over 55% in size
#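 Recombinant human tau K18 fragment […] carrying P301L, 15 uM unlabeled plus 0.24 uM Alexa 594-labeled, was fibrillized with 20 uM heparin in 100 mM sodium acetate pH 7 for 6 hr at 37 C; 30 uM ThT fluorescence read after 1 hr.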
# PNC inhibitor – inhibitors of perinucleolar compartment assembly | PC3M PTB-GFP, PNC prevalence imaging, 16 h; hits give low values | activity change (PNC), negative = inhibition, % at 10 µM | actives 3.1% (n = 140,000);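 active = readout at or below -70, meaning at least 70% loss of cells showing the perinucleolar compartment, a nuclear body marking cancer cells; inconclusive = readout between -30 and a set limit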;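 also: plate controls were DMSO wells for no effect and camptothecin positive control wells for full effect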
#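 Read-out is percentage of cells bearing a perinucleolar compartment, from automated 20x imaging of fixed, Hoechst-stained PC3M PTB-GFP cells. Cells were seeded 4 h, then exposed 16 h to compound (23 nl of library stock) in duplicate plates.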
# Tau fluor counter – counter-screen for tau fibril formation inhibitors; Potency, µM (highest dose often 57.7 µM), for the others: at the top dose activity change, negative = decrease; AID 1463; tau K18 P301L Alexa594 fluorescence, heparin fibrillization; actives 0.93% (n = 280,000); also: potency is read from the fitted curve at half-maximal effect; nearly all actives have a fitted effect of over 55% in size
#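 Human tau K18 P301L (15 uM unlabeled, 0.24 uM Alexa 594-labeled) in 100 mM sodium acetate pH 7 with 20 uM heparin, 6 hr at 37 C. ThT 30 uM added, 1 hr ambient; Alexa 594 FP and total fluorescence read at 555/632 nm.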
# Starred values were filed as active, the others as inactive; ? = inconclusive; . = not tested or not shown; [ ] = remark or other dose. Unless noted, calls follow the shape of the dose curve; as a rule, active = well fitted curve in the direction sought with a large enough effect; inconclusive = small, poorly fitted or top-dose-only effect, or another doubt; inactive = no such curve, though single readings can be large; an effect the other way counts as inactive or inconclusive. Unless noted, % is scaled to controls: 0 for no effect and ±100 for the full control effect.
SMILES,TR SRC2 fluor cs,Tau FP inhib,TRb SRC2 PPI,Tau ThT inhib,PNC inhibitor,Tau fluor counter
Cc1nc(NCCO)c2nnn(Cc3ccccc3F)c2n1,1.0%,6.5%,1.5%,-9.6%,-92.6*,1.8%
CCCCS(=O)(=O)NC1=NCN(Cc2ccco2)CN1,-2.0%,2.9%,5.0%,-5.9%,-14.3,-1.6%
CNc1ccc(/C=C/C(=O)c2ccc(C)cc2)cc1[N+](=O)[O-],9.3%,2.3%,-1.6%,3.16µM*,?,-22.5%
Cc1cccc2cc(C(c3nnnn3CC3CCCO3)N3CCc4ccccc4C3)c(=O)[nH]c12 (stereo not drawn),2.6%,-4.0%,2.7%,?,22.3,-1.4%
CC(/C=C\C=C\c1ccccc1)=N\NC(=O)c1cncc(Br)c1,0.3%,3.1%,3.0%,10µM*,.,-13.7%
O=C(CSc1nnc(CNC(=O)c2ccco2)o1)c1ccccc1,-1.7%,-8.4%,1.0%,-5.3%,30.9,-10.4%
Cc1ccc(-c2cc(-c3ccccc3Cl)[nH]n2)c(O)c1,-0.4%,?,4.3%,18.6%,-8.3,?
O=[N+]([O-])c1ccccc1OCCOCCOc1cccc2cccnc12,-5.4%,6.0%,1.6%,-12.3%,-85.6*,-12.7%
COc1cccc(CN(C(=O)Cc2c[nH]c3ccccc23)C(C(=O)NC2CCCCC2)c2cccs2)c1 (stereo not drawn),-3.1%,4.9%,4.0%,3.8%,?,3.0%
CN(C)c1ccc(/C=C/C(=O)c2ccccc2)cc1[N+](=O)[O-],-7.1%,4.0%,8.8%,10µM*,-28.0,?
Cn1c(O)c(C2=c3ccccc3=NC2=O)sc1=Nc1ccc(Cl)cc1,-4.7%,14.9%,-0.3%,10µM*,?,?
CCN(CC)c1cc(C)c2cc(NC(=O)c3cccs3)ccc2n1,-2.0%,15.3%,-8.2%,?,.,?
COc1ccc(C)cc1-n1nnnc1SCC(=O)NC(=O)NCc1ccco1,-1.2%,2.2%,-4.3%,-10.0%,-81.0*,-9.2%
Oc1oc(-c2ccccc2)nc1C=Nc1cccc2ccccc12,-5.9%,-15.6%,-10.7%,?,-2.8,?
CC(=O)c1cccc(NC(=O)Nc2csc3c2CCCC3)c1,-1.4%,?,-7.1%,?,.,11.2µM*[quencher]
Cc1cccc(-c2nc(Nc3ccc(N4CCOCC4)cc3)c3ccccc3n2)c1,-9.7%,?,1.0%,?,9.8,11.2µM*[quencher]
O=C(NCCc1nc2ccccc2[nH]1)c1ccc([N+](=O)[O-])cc1,-2.1%,2.9%,-4.9%,?,.,-4.2%
C=C(C)[C@@H]1CCC2(C(=O)O)CC[C@]3(C)[C@H](CC[C@@H]4[C@@]5(C)CCC(=O)C(C)(C)[C@@H]5CC[C@]43C)[C@@H]12 (stereo partly drawn),-5.8%,-1.2%,-7.7%,-7.8%,-95.3*,-2.4%
Cc1ccc(C(=O)Oc2oc(-c3ccccc3)nc2C=Nc2ccc(N(C)C)cc2)cc1,-5.1%,-2.1%,-7.5%,?,?,4.4%
COc1cccc(NC(=O)Cn2cc(S(=O)(=O)Cc3ccccc3F)c3ccccc32)c1,6.0%,?,11.7%,17.8%,.,?
CCOc1ccccc1NC(=O)CCN1CCN(S(=O)(=O)c2ccc(Br)cc2)CC1,-0.2%,1.8%,-3.3%,-0.8%,-107.4*,0.1%
CCOCCCN(C(=O)Nc1ccc(Cl)cc1)C1CCN(C(C)=O)CC1,0.3%,-1.9%,5.3%,4.6%,.,-4.6%
O=[N+]([O-])c1cccc(/C=N/n2cnnc2)c1O,-4.2%,-12.4%,3.2%,15.8µM*,31.1,-4.7%
Cc1ccc(NC(=O)Cn2c(-c3nonc3N)nc3ccccc32)cc1Cl,-0.6%,-13.8%,-1.8%,14.4%,.,0.7%
Cc1ccc(S(=O)(=O)NCCOc2nc(N(C)C)nc(N(C)C)n2)cc1,-1.6%,9.0%,-5.0%,-7.4%,.,-4.0%
SMILES,TR SRC2 fluor cs,Tau FP inhib,TRb SRC2 PPI,Tau ThT inhib,PNC inhibitor,Tau fluor counter
CCOC(=O)C(NC(=O)c1ccccc1)(N1CCCC1=O)C(F)(F)F (stereo not drawn),-1.4%,0.7%,0.5%,9.3%,-84.9*,4.3%
Cc1ccc(C=Nc2ccc(N(C)C)cc2)o1,18.1%,25.1µM*,?,10µM*,22.3,?
Cn1c(=O)c2c(-c3ccccc3F)c3c(nc2n(C)c1=O)-c1ccccc1C3O (stereo not drawn),-1.7%,10.7%,0.3%,-6.8%,75.6,-3.8%
COc1ccc(C2=NNC(c3cccs3)=Nc3ccc(OC)cc32)cc1,0.2%,6.8%,8.3%,?,?,?
CCCc1cc(=O)[nH]c(SC(CC)C(=O)Nc2ccccc2C#N)n1 (stereo not drawn),-3.2%,-2.0%,-10.9%,-4.6%,?,-1.9%
COc1ccc(C2C3=C(CCCC3=O)Nc3nc(C(F)(F)F)nn32)c(OC)c1OC (stereo not drawn),5.0%,-5.8%,-19.4%,-1.4%,-87.8*,-6.5%
COc1cc(OC)c(NC(=O)NCc2cccn2Cc2ccccc2)cc1Cl,-2.7%,-11.3%,-8.6%,-17.0%,.,14.1µM*[quencher]
Cc1ccc(C(=O)CSC2=NC(N)=C(C#N)C3(CCCCC3)C2C(N)=O)cc1 (stereo not drawn),1.6%,?,-2.3%,25.1µM*,?,-26.4%
Cc1ccccc1-c1noc(-c2ccc(N3CCCCC3)c([N+](=O)[O-])c2)n1,-3.8%,4.7%,3.1%,-6.1%,.,0.3%
N#CC1=C(N)S[C@H](C(=O)C23CC4CC(CC(C4)C2)C3)[C@H]1c1ccncc1,1.0%,-0.8%,2.6%,-2.5%,?,-11.7%
Cc1ccccc1CS(=O)(=O)Cc1ccc(C(=O)NCCCN2CCOCC2)o1,-0.4%,5.3%,2.2%,5.4%,-89.8*,9.5%
CC(=O)OCCCNc1cc(Sc2ccc(Cl)cc2)c2nonc2c1[N+](=O)[O-],7.0%,?,-0.7%,8.91µM*,45.1,?
Cc1[nH][nH]c(=O)c1C(c1c(C)[nH][nH]c1=O)c1cn(Cc2cccc3ccccc23)c2ccccc12,-2.2%,?,?,10µM*,-15.5,?
O=C(O)/C=C/c1cn(-c2ccccc2)nc1-c1cccc([N+](=O)[O-])c1,-3.6%,5.4%,5.5%,?,.,-16.2%
O=C(COC(=O)c1n[nH]c2ccccc12)NC(=O)NC1CCCCC1,0.9%,-2.4%,-4.8%,-7.1%,-126.9*,-17.0%
COc1cc(O)cc(/C=C/c2ccccc2)c1,-0.8%,?,-3.4%,-7.9%,.,?
CCOc1cc(/C=N/NC(=O)CN(CCc2ccccc2)S(=O)(=O)c2ccc(NC(C)=O)cc2)ccc1O,-1.1%,14.8%,-2.2%,?,192.1,?

# Screens (PubChem BioAssay)
